High-throughput results: PubChem BioAssay, Broad Institute
An excerpt weighted towards active compounds, which were near 2.7% of everything screened.
PAX8 inh HTS: inhibitors of PAX8 transcriptional activity in RMG-I cells; RMG-I TPO-luciferase reporter, SteadyGlo, 24 h; inhibition, % at 12.6 µM; hit rate 1.2% among 360,000; AID 652154;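 active = mean replicate inhibition at least 60% with every replicate also reaching 60%; inconclusive = only one of the two criteria is met; inactive = mean below 60% and not all replicates reaching 60%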;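 also: luciferase light reporting Pax8 driven TPO promoter activity; plate controls were median of neutral control wells for no effect and mitoxantrone controls for full effect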
CFTR F508del cor: correctors of CFTR F508del function in bronchial epithelial cells; CFBE cells, YFP halide quenching; stimulated with forskolin plus potentiator P3; % fluorescence drop versus neutral controls; activity (quench increase), % at 7.58 µM; hit rate 0.36% among 350,000; AID 720511;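 active = mean added fluorescence quench of at least 8% versus neutral control, with both replicates also reaching 8%; inconclusive = only one of the mean or replicate conditions met; inactive = mean below 8% and not both replicates reaching 8%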;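 also: cells transiently co-express mutant CFTR-F508del with the halide-sensitive YFP; corrector assay measuring rescue of mutant channel to the surface after 24 h compound exposure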
EWS-Fli block: blocks EWS/Fli oncoprotein-driven transcription; A673 NR0B1-luciferase reporter, viability-normalised; inhibition, % at 12.6 µM; hit rate 0.67% among 350,000;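 active = mean inhibition of at least 50% after viability correction, with every replicate also passing that limit; inconclusive = mean reaches 50% but only one of two replicates passes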;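 also: firefly luciferase signal divided by Alamar Blue viability fluorescence both relative to DMSO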
Env fusion inh: HIV envelope-mediated fusion inhibition. hit rate 1.1% among 360,000. inhibition, % at 12.3 µM. AID 651610. HeLa-JRFL Env/CEM21 cell fusion, luciferase;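 active = mean replicate inhibition score of at least 50 and every replicate individually at or above 50; inconclusive = only one of the two criteria met; inactive = mean below 50 and not all replicates reaching 50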;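 also: 0% = plate neutral controls and 100% = maraviroc near 300 nM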
INS-1E GSIS act: GLuc luminescence reporter in INS-1E cells, primary screen for activators of glucose-dependent secretion of insulin | INS-1E GLuc reporter insulin secretion, 2-3 h | activation, % at 16.6 µM | hit rate 0.61% among 370,000;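 active = lowest replicate activation of at least 40%, so every replicate reaches that level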;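 also: 0% = median of neutral control wells and 100% = median of IBMX positive control wells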
PGC1a acetyl inh: modulators of PGC1a acetylation. U2OS PGC1a acetylation, AlphaScreen anti-acetyl-lysine; with virally co-expressed GCN5 acetyltransferase. inhibition, % at 15.6 µM. hit rate 0.17% among 350,000. AID 651687;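 active = every replicate shows inhibition of at least 40%; inconclusive = mean inhibition at least 40% but some replicate below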;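 also: 0% = neutral control wells and 100% = positive control wells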
An asterisk follows results filed as active; ? = inconclusive; / = not tested or not shown; [ ] = remark or other dose.

SMILES	PAX8 inh HTS	CFTR F508del cor	EWS-Fli block	Env fusion inh	INS-1E GSIS act	PGC1a acetyl inh
COc1cc(C2Nc3cccc4cccc(c34)N2)ccc1OC(C)=O	/	/	/	/	/	56*
CC(=NNC(=S)Nc1ccccc1Cl)c1ccccn1	71*	7	14	63*	-1	17
Cc1ccccc1-c1ccc2c(c1)O[C@H](CN(C)C(=O)Nc1ccc(C(F)(F)F)cc1)[C@@H](C)CN([C@H](C)CO)S2(=O)=O	77*	-5	9	?	-5	9
C[C@@H]1CN([C@H](C)CO)C(=O)c2cc(NC(=O)Cc3ccccc3)ccc2O[C@@H](C)CCCCO[C@H]1CN(C)C(=O)NC1CCCCC1	/	4	6	9[16.7 µM]	-20	-6
O=C(Nc1cccc(C(=O)O)c1)Nc1ccc2c(c1)OCO2	103*	-4	79*	83*	10	/
COc1ccc(C[C@H]2CCc3cnnn3COC[C@H](C(C)C)NC2=O)cc1	-7	/	1	-4[16.7 µM]	4	/
C[C@@H]1CN([C@H](C)CO)C(=O)c2cc(NS(=O)(=O)c3cccs3)ccc2O[C@@H]1CN(C)S(=O)(=O)c1ccc(Cl)cc1	/	0	18	/	-3	-3
COc1cc(-c2cnc3c(NC=O)cc(-c4ccccc4Cl)cn23)cc(OC)c1OC	76*	4	45	-6	10	-102
COc1ccc(/C=N\NC(=O)c2ccccc2Cl)cc1COc1c(F)c(F)c(F)c(F)c1F	/	-1	5	/	3	1
CCOC(=O)c1[nH]c2ccc(OC)cc2c1C	/	/	/	/	/	14
CC(=O)c1cccc(-c2cnc3c(NC=O)cc(-c4ccccc4)cn23)c1	10	1	18	-1	-4	-3
C[C@H](CO)N1C[C@H](C)[C@@H](CN(C)S(=O)(=O)c2cn(C)cn2)Oc2ccc(NC(=O)CCC(F)(F)F)cc2C1=O	/	-1	4	/	29	-6
C[C@@H]1CN([C@@H](C)CO)C(=O)c2cccc(NC(=O)NC3CCCCC3)c2O[C@H]1CN(C)C(=O)Nc1ccc(F)cc1	-4	-1	-10	2[16.7 µM]	-3	-1
C[C@@H]1CN([C@H](C)CO)C(=O)c2cc(NS(=O)(=O)c3ccc(Cl)cc3)ccc2O[C@@H](C)CCCCO[C@H]1CN(C)Cc1ccc(Cl)c(Cl)c1	113*	-2	17	-12[16.7 µM]	-8	16
C[C@H]1CCCCO[C@H](CN(C)Cc2ccc(Cl)c(Cl)c2)[C@@H](C)CN([C@@H](C)CO)C(=O)c2cc(NC(=O)Cc3ccccc3)ccc2O1	?	3	18	13[16.7 µM]	-14	/
CCO[C@H]1OC(C(=O)N2CCN(Cc3ccccc3)CC2)=C[C@@H](c2ccccc2)[C@@H]1CCCO	-4	3	16	13	-34	-30
CCN(C(=O)COC(=O)/C=C/c1c(C)nn(-c2ccccc2)c1C)c1c(N)n(Cc2ccccc2)c(=O)[nH]c1=O	10	10*	-1	-1	-1	/
COc1ccc(S(=O)(=O)N(C)C[C@H]2Oc3ccc(NC(=O)Nc4cccc5ccccc45)cc3C(=O)N([C@@H](C)CO)C[C@H]2C)cc1	/	3	5	-20[16.7 µM]	0	-2
COc1ccc(NC(=O)Nc2ccc3c(c2)C(=O)N([C@@H](C)CO)C[C@@H](C)[C@@H](CN(C)Cc2ccc(C(F)(F)F)cc2)OCCCC[C@H](C)O3)cc1	72*	0	-1	9[16.7 µM]	-17	-15
CC(=O)Nc1sc(C)c(C)c1C(=O)OCC(=O)Nc1cc(S(C)(=O)=O)ccc1Cl	26	1	-3	13	56*	-9
C[C@H](CO)N1C[C@H](C)[C@@H](CN(C)C(=O)Nc2ccc(C(F)(F)F)cc2)OCCCC[C@H](C)Oc2ccc(NS(=O)(=O)c3cccs3)cc2C1=O	65*	-4	19	24[16.7 µM]	4	21
CN(Cc1ccc(F)cc1)C(=O)c1cccc(S(=O)(=O)N2CCN(Cc3ccccc3)CC2)c1	8	3	8	3	-37	-10
O=C([C@H]1[C@H](CO)[C@H]2Cn3c(cccc3=O)[C@H]2N1CCC(F)(F)F)N1CCCCC1	/	/	-4	/	-1	/
O=C(O)CCCc1nc(-c2ccc(Cl)cc2)no1	-13	/	/	16	/	2
CN(C)C(=O)c1ccc(-c2ccc(C3[C@H]4CNC[C@@H]3N4CC3CCCCC3)cc2)cc1 (stereo not given in full)	-18	1	3	/	-7	-4
SMILES	PAX8 inh HTS	CFTR F508del cor	EWS-Fli block	Env fusion inh	INS-1E GSIS act	PGC1a acetyl inh
CS(=O)(=O)c1ccc(C(=O)OCc2nnc(-c3ccccc3)o2)cc1[N+](=O)[O-]	34	0	35	-273	71*	/
CCOc1ccc(CCNC(=O)COC(=O)c2nccnc2N)cc1OCC	-1	1	0	7	51*	-13
CN(C)c1ccc(C=c2c3cc([N+](=O)[O-])ccc3n3c2cc(-c2ccccc2)[n+]3C)cc1	114*	0	56*	47	-29	/
CC(C)C[C@@]12C(=O)N(c3ccc(Br)cc3)C(=O)N1[C@H](c1ccc(Br)cc1)[C@@H]1C(=O)N(C(C)(C)C)C(=O)[C@@H]12	1	3	2	80*	19	-2
CO[C@H]1CN(C)C(=O)c2cc(NC(=O)NC(C)C)ccc2OC[C@@H](C)N(Cc2ccc(-c3ccccn3)cc2)C[C@@H]1C	/	3	11	/	-42	-1
CCCNC(=O)N1CC2(CN(CC3CCCCC3)C2)c2c(n(C)c3cc(OC)ccc23)[C@H]1CO	/	9.3*	7	/	-3	-1
COc1ccc(-c2nc3cc(C)c(Br)c(C)n3c2Cc2ccccc2)cc1OC	19	3	4	71*	11	0
O=C(Nc1ccc(Cl)cc1)N[C@@H]1CC[C@@H](CCn2cc(C3(O)CCCC3)nn2)O[C@@H]1CO	5	-3	-12	2[16.7 µM]	-35	2
COc1ccccc1-c1noc(CCCC(=O)NC2CCCC2)n1	4	2	2	6	18	/
COc1cc(-c2cnc3c(NC=O)cc(-c4ccccc4)cn23)cc(OC)c1OC	92*	3	59*	-123	4	-105
CC(C)NC(=O)Nc1ccc2c(c1)C(=O)N([C@H](C)CO)C[C@@H](C)[C@H](CN(C)C(=O)Nc1ccc(C(F)(F)F)cc1)OCCCC[C@@H](C)O2	68*	8	24	-12[16.7 µM]	-6	10
Cc1nc2sc(-c3ccccc3)cc2c(=O)n1/N=C/N(C)C	-150	/	-59	-1	5	36
CCOc1ccc2[nH]c(C(=O)N/N=C/c3ccc(OC)cc3)cc2c1	15	18*	?	-245	6	/
Cc1cccc(-c2nnn3c2nc(NCCc2ccc(S(N)(=O)=O)cc2)c2ccccc23)c1	28	/	/	-226	5	/
C=CCN1C(=O)/C(=C/c2ccc(OC(C)=O)c(OCC)c2[N+](=O)[O-])SC1=S	100*	-3	-123	32	-13	/
CCn1cc(C(=O)NC2CCCc3c2cnn3-c2cccc(C)c2C)cn1 (stereo not given)	44	4	-7	57*	-23	/
